This note sets out measurements from PubChem BioAssay AID2314 (National Center for Advancing Translational Sciences (NCATS), 2010).

The campaign covered roughly 300,000 compounds. About 37,000 (12%) were called active. Rule as the data show it: active = max response mostly above about 13% (no sharp cut-off); inactive = mostly below about 14%. For the sample, actives were picked, then their nearest neighbours and some compounds at random.

This assay can be described thus: Cycloheximide Counterscreen for Small Molecule Inhibitors of Shiga Toxin. Also: read at 38.3 µM for the half of the compounds with a filed dose; 0% is about no effect. Conditions: cell reporter, cycloheximide protein synthesis inhibition counterscreen; hits give high values.
As to `S=C(NCc1ccco1)NCc1ccccc1Cl`, the max response was -2.41% (inactive).
Next, `Cc1cccc(NC(=O)c2ccccc2NC(=O)C(C)(C)C)n1`: -4.22% (inactive).
Next, `CC(C)=CCCC1(C)C=Cc2c(ccc3c2[nH]c2cc(O)c(C)cc23)O1` (configuration not stated): 14% (active).
`Cc1ccc(C(=O)NC(=S)NCc2cccnc2)cc1`: the max response was 18.8% (inactive).
With `Cc1cc(-c2csc(N)n2)c(C)n1Cc1ccccc1`, the max response was 22.9% (active).
Next, `COc1ccc(NC(=S)N2CCC(NC(=O)c3cccc(F)c3)CC2)cc1`: -5.6% (inactive); `COc1cc2ccccc2cc1C(=O)N(CCN(C)C)c1nc2c(F)cccc2s1`: -3.64% (inactive); `CS(=O)(=O)N1CCc2cc(C(=O)Nc3ccccc3Br)ccc21`: 30.9% (active).
Next, `COc1ccc(C2CC(c3cccs3)=NN2C(=O)CCC(=O)O)cc1OC` (configuration not stated): -0.943% (inactive); `CCn1cc(CN2CCC(C(=O)Nc3cccc(-c4cccc(Cl)c4)c3)CC2)c(C)n1`: -9.71% (inactive).
For `CSc1ncc(C(=O)NCCCc2ccccc2)c(C)n1` the value was 10.8% (inactive); for `Cc1cnc(NC(=O)CSc2nnc(-c3ccc(Cl)cc3Cl)n2N)s1`, 24.6% (active).
For the compound `Cc1cccc(NC(=O)C2CCCN(C(=O)Nc3ccc(F)cc3)C2)c1C` (configuration not stated), the max response was -3.65% (inactive).
Regarding `O=S(=O)(c1ccccc1)N(Cc1cccc(F)c1)c1ccccc1`, the max response is -0.496% (inactive).
`COc1ccc(N(CC(=O)NC2CCCCC2)S(=O)(=O)c2c(C)[nH]c(=O)[nH]c2=O)cc1`: the max response is -1.68% (inactive).
As to `Cc1ccc(S(=O)(=O)N2CCC(C)CC2)cc1C(=O)NCc1ccccn1`, the max response is 5.45% (inactive).
For the compound `CCOC(=O)CN(C)S(=O)(=O)c1ccc(-c2cc(C(=O)OC)sc2C(F)(F)F)cc1`, the max response is 4.79% (inactive).
`Fc1ccc2nc(N3CCCCC3)sc2c1`: the max response was 29.6% (active).
For `Cc1cccc(NC(=O)c2cc(S(=O)(=O)N3CCC4(CC3)OCCO4)ccc2F)c1` the value was -1.02% (inactive); for `COc1cc(/C=N/NC(=O)Nc2ccccc2)ccc1OCCOc1ccccc1C`, -1.6% (inactive).
For `Cc1nc(NC(=O)C2CCCCC2)sc1C` the value was 40.1% (active); for `Cc1ccc(CC2(O)CCN(CCOc3ccc(O)cc3)CC2)cc1`, 4.37% (inactive).
For `Nc1nonc1C(=O)NCCc1ccccc1` the value was 10.9% (inactive); for `O=C(c1ccc(Cl)cc1)n1cnc2ccccc21`, -2.21% (inactive).
With `O=C(CN(C(=O)c1csnn1)c1cccc(Cl)c1)NC1CCCC1`, the max response is 4.33% (inactive).
On to `N#Cc1cc([N+](=O)[O-])ccc1NCC1CCCO1` (configuration not stated), for which the max response was -4.48% (inactive).
For the compound `CC(=O)Nc1ccc(Nc2ncnc3c2nnn3Cc2ccccc2Cl)cc1`, the max response was -1.15% (inactive).
For the compound `Cc1cc(Cl)c(S(=O)(=O)NCC2CCCO2)cc1OCC(N)=O` (configuration not stated), the max response was -0.524% (inactive).
For the compound `COC(=O)c1ccccc1NC(=O)CSc1nc2c(c(=O)[nH]1)CCC2`, the max response was -0.834% (inactive).
For `O=C(NCCCn1ccnc1)Nc1ccc(Cl)cc1Cl` the value was -6.88% (inactive); for `Fc1ccc(-n2c(Cc3ccccc3)nnc2SCc2nc(-c3ccc(Cl)cc3)no2)cc1`, -3.26% (inactive).
Next, `CCOC(=O)CNC(=O)/C(=C\c1ccc(F)cc1)NC(=O)c1ccccc1`: -0.456% (inactive); `c1ccc(-c2csc(N3CCc4ccccc4C3)n2)cc1`: 36.5% (active).
Next, `COCCN1CCn2c(nc3cc(NS(C)(=O)=O)ccc32)C1`: -4.53% (inactive); `Clc1cccc(-c2nc3nc4ccccc4nc3n2Cc2ccco2)c1`: 31.5% (active).
In the case of `COc1ccc2ccccc2c1/C=N/NC(=O)c1cc(C)[nH]n1`, the max response is -1.72% (inactive).
On to `Cc1c(C(C)(C)O)[nH]c2ccc(C#N)cc12`, for which the max response is 6.81% (inactive).
With `O=c1c2ccccc2[nH]c(=S)n1CCN1CCC(=C(c2ccc(F)cc2)c2ccc(F)cc2)CC1`, the max response is -1.14% (inactive).
As for `CC(C)CC(COCc1ccc(Cl)cc1)N1CCN(C(=O)c2ccc(C(F)(F)F)cc2)CCC1=O` (configuration not stated), the max response is -2.17% (inactive).
Turning to `COc1cccc(C(=O)Nc2ccc(N3CCCC3)cc2)c1`, the max response is 30.8% (active).
For `COCCCNC(=S)NC(=O)c1ccccc1` the value was 36.8% (active); for `CCc1ccc(Oc2coc3cc(OC(=O)c4cc5ccccc5oc4=O)ccc3c2=O)cc1`, 12% (inactive); for `O=C(COC(=O)c1ccco1)NCc1ccc(Cl)cc1`, 4.34% (inactive).
Next, `Cc1[nH]c(C)c(S(=O)(=O)N2CCN(c3cccc(C(F)(F)F)c3)CC2)c1C(=O)N1CCCC1`: -5.38% (inactive); `Cc1cccc(NS(=O)(=O)c2ccc(C)c(C(N)=O)c2)c1`: -1.67% (inactive); `CCOC(=O)N1CCC(NC(=O)CCc2ccccc2)CC1`: 1.36% (inactive).
For `Cn1c(=O)c2cn(-c3cccc4ccccc34)cc2n(C)c1=O` the value was 18.7% (inactive); for `CCOC(=O)c1cnc(Nc2nc3ccccc3o2)nc1CSC(=S)N1CCCCC1`, 10.5% (inactive); for `COc1cc(C(O)c2nc3ccccc3n2C)cc(OC)c1OC` (configuration not stated), 0.887% (inactive).
With `N#Cc1nc(COc2ccc(-c3ccccc3)cc2)oc1NCc1cccnc1`, the max response was 9.29% (inactive).
With `Cc1ccc(CNC(=O)C2CCN(S(=O)(=O)c3ccc4nc5c(c(C(=O)O)c4c3)CC(C)CC5)CC2)cc1` (configuration not stated), the max response was -2.65% (inactive).
For `N#Cc1cccc(Nc2c3c(nc4ccccc24)CCCC3)c1` the value was -8.08% (inactive); for `COC(=O)c1cc(NS(=O)(=O)c2ccc3c(c2)c(=O)n(C)c(=O)n3C)cc(C(=O)OC)c1`, -10.6% (inactive); for `O=C(NNC(=O)C1CCCC1)c1ccc(F)cc1`, -5.73% (inactive).
`COc1ccc(/C=C2\SC(=S)N(CCC(=O)Nc3cccc(C(=O)O)c3)C2=O)cc1OC`: the max response was 1.51% (inactive).
As for `Cn1cc(CCC(=O)NC2CC2)c2ccccc21`, the max response was -2.88% (inactive).
For `COc1cc(-c2nn3c(-c4cccc(C)c4)nnc3s2)cc(OC)c1OC` the value was -2.72% (inactive); for `Cc1ccc(NS(=O)(=O)c2ccc(-c3ccc(=O)[nH]n3)o2)c(C)c1`, -1.58% (inactive); for `Cc1ccc(NC(=O)c2ccn(C(=O)Nc3ccccc3)n2)c(C)c1`, 43.3% (active).
Consider `CCCOC(=O)c1c(NC(=O)c2cnn3c2NC(c2ccccc2)CC3C(F)(F)F)sc2c1CCCC2` (configuration not stated), for which the max response was -8.8% (inactive).
For `COc1ccc(C2C(C(C)=O)=C(O)C(=O)N2c2nccs2)cc1` (configuration not stated), the max response is -3.41% (inactive).
Next, `CCOC(=O)c1c(C)nc2c(c1C)c(=O)oc1ccccc12`: 14.3% (active); `COc1ccc(CC(=O)Nc2ccc(C(=O)NC(C)(C)C)cc2)cc1`: 7.23% (inactive); `COc1cc(C(=O)N2CCN(C3CCC(C)CC3)CC2)cc(OC)c1OC` (configuration not stated): -0.901% (inactive).
For `c1ccc2c(CSCc3nc4ccccc4[nH]3)cccc2c1` the value was 13.2% (active); for `COc1ccc([C@H]2[C@H](C(C)=O)N3N=Cc4ccccc4C3C23C(=O)OC(C)(C)OC3=O)cc1` (some centres not stated), 12.2% (inactive).
For `O=C1CSC(c2ccccc2)N1c1nc(-c2ccc(Cl)cc2Cl)cs1` (configuration not stated) the value was -1.24% (inactive).
For the compound `CN(C)c1nc(-c2cccnc2)nc(-c2ccc(Cl)cc2)c1C#N`, the max response was -4.98% (inactive).
For the compound `Cc1ccc(CNC(=O)CCN2C(=O)[C@@H]3Cc4ccccc4CN3C2=O)cc1`, the max response was 4.73% (inactive).
As to `CN1CCN(c2ccc([N+](=O)[O-])c(Sc3nc4ccccc4[nH]3)c2)CC1`, the max response is -2.61% (inactive).
In the case of `CCCn1cc(S(=O)(=O)c2ccc(C)cc2)c(=O)c2cc(OCC)ccc21`, the max response is -2.9% (inactive).
Next, `O=C(Nc1nnc(CCc2ccccc2)s1)C1CCCO1` (configuration not stated): 14.8% (active); `COc1cc(Cl)c(C)cc1NC(=O)[C@@H]1CCCN1C(=O)c1cccs1`: -0.643% (inactive).
Next, `CCC1=C(OC(=O)N(CC)CC)N2C(=O)OC(=NCCc3c[nH]c4ccccc34)[C@]2(C)[C@H]2C1=CC[C@H]1C(=O)N(CC)C(=O)[C@H]12`: -4.31% (inactive); `COc1ccccc1CN1CC(C(=O)NCCc2cn[nH]c2)CCC1=O` (configuration not stated): 12.3% (active).
For `Cc1ccc(S(=O)(=O)N(C)CC(=O)OCC(=O)Nc2ccccc2)cc1` the value was 3.68% (inactive).
Regarding `COc1ccc2[nH]c3nc(SCC(=O)NC4CC4)nnc3c2c1`, the max response is -1.61% (inactive).
Next, `Cc1ccc(C(=O)N/N=C\c2cc(Br)c(Br)o2)cn1`: 3.37% (inactive); `CC1CN(c2nc(Nc3ccccc3)nc(N)c2[N+](=O)[O-])CC(C)O1` (configuration not stated): 1.21% (inactive).
On to `COc1ccc(C(CNCC(=O)Nc2ccccc2F)N(C)C)cc1` (configuration not stated), for which the max response is -2.53% (inactive).
For `CN(c1ccc(O)cc1)c1nc(-c2cccnc2)cs1` the value was 56.1% (active); for `Cc1cc(Cl)ccc1NC(=S)N1CCC(C(N)=O)(N2CCCCC2)CC1`, -2.11% (inactive); for `CC(=O)N1c2ccccc2N(Cc2ccc([N+](=O)[O-])cc2)C(=O)C1(C)C`, 10.6% (inactive).
Next, `CCN(CC(=O)NCc1ccco1)S(=O)(=O)c1ccc(F)cc1`: -3.33% (inactive); `CCCCn1c(-c2cccc(C)c2)nc2cc3[nH]c(=O)c(C(C)C)nc3cc21`: 8.65% (inactive).
Next, `Cc1ccc(CNC(=O)CCC(=O)N2CC(C)Sc3ccccc32)cc1` (configuration not stated): -1.08% (inactive); `CC(=NCc1ccc2c(c1)OCO2)C1=C(O)c2ccccc2C1=O`: 14.2% (active); `CCC(C)C(=O)Nc1ccccc1N1CCN(c2ccc(F)cc2)CC1` (configuration not stated): 5.61% (inactive).
As for `O=C(CNC(=O)c1ccc(Br)o1)NCC1CCCO1` (configuration not stated), the max response is -2.05% (inactive).
For `CC1=Nn2c(nnc2-c2ccccc2)SC1` the value was 1.95% (inactive); for `COc1ccccc1N1CC(O)=C(c2nc3ccccc3s2)C1=N`, 18.7% (active).
Next, `CN(C)S(=O)(=O)c1ccc(NC(=O)COC(=O)c2n[nH]c3ccccc23)cc1`: -0.614% (inactive).
